Key:
Assay in all cases: log2 ratio of Biotin-Ahx-Ub-VS probe labelling (fragment/DMSO); higher = less target engagement (more negative = stronger competition), active = hit call of the paper (q ≤ 0.05, log2 ratio ≤ -1)
Details in all cases: compound concentration: 200 uM; treatment time: 3 h
USP19 = biological target: T1, USP19 (UniProt O94966)
T1 sequence (whole entry): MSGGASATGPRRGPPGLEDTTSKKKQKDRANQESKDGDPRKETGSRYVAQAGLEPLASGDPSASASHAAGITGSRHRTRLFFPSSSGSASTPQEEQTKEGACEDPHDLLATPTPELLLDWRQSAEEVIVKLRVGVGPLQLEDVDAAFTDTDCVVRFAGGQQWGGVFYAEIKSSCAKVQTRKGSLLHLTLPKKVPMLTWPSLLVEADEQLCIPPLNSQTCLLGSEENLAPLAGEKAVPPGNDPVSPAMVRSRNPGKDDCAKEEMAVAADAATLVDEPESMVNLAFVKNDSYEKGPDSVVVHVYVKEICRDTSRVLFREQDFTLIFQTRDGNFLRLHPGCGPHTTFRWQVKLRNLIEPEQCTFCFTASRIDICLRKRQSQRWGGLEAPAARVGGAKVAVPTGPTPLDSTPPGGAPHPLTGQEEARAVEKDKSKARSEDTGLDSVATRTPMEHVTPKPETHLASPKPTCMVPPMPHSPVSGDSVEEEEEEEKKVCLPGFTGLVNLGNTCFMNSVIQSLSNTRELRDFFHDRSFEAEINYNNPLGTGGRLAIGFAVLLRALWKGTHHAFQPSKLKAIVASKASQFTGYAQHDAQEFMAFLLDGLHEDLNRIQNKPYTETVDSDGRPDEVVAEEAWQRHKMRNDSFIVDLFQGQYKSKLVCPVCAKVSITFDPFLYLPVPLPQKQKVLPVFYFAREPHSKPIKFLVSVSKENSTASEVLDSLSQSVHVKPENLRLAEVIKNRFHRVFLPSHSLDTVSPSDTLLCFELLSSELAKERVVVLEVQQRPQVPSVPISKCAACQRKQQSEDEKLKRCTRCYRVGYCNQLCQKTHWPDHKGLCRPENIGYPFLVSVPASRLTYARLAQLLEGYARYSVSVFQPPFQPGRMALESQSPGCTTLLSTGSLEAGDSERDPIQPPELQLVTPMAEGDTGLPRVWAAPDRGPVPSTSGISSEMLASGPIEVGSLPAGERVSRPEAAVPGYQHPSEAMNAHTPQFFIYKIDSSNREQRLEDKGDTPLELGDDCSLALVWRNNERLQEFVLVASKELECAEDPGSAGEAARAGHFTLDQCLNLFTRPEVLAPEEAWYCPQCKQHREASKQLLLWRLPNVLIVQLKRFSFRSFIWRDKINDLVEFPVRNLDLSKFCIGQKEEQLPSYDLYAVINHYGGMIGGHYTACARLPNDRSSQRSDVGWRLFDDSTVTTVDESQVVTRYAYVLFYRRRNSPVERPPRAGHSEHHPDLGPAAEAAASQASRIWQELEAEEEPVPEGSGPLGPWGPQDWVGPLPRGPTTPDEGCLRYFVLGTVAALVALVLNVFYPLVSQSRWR
Procedure, shortened: (§1)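 Triplicate samples of HEK293T lysate, 495 µg each, received fragment at 200 µM or vehicle for 3 h, followed by Biotin-Ahx-Ub-VS (0.5 µM final) for 1 h. After NeutrAvidin enrichment of labelled DUBs and LysC/trypsin digestion, peptides were run by diaPASEF LC-MS/MS. The values are average log2 fragment/vehicle ratios from global-median-normalised Spectronaut label-free quantities, tested by unpaired t-test on proteins having ≥2 unique peptides.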

USP24 = USP24 (UniProt Q9UPU5)
Sequence of USP24 (Q9UPU5 whole entry): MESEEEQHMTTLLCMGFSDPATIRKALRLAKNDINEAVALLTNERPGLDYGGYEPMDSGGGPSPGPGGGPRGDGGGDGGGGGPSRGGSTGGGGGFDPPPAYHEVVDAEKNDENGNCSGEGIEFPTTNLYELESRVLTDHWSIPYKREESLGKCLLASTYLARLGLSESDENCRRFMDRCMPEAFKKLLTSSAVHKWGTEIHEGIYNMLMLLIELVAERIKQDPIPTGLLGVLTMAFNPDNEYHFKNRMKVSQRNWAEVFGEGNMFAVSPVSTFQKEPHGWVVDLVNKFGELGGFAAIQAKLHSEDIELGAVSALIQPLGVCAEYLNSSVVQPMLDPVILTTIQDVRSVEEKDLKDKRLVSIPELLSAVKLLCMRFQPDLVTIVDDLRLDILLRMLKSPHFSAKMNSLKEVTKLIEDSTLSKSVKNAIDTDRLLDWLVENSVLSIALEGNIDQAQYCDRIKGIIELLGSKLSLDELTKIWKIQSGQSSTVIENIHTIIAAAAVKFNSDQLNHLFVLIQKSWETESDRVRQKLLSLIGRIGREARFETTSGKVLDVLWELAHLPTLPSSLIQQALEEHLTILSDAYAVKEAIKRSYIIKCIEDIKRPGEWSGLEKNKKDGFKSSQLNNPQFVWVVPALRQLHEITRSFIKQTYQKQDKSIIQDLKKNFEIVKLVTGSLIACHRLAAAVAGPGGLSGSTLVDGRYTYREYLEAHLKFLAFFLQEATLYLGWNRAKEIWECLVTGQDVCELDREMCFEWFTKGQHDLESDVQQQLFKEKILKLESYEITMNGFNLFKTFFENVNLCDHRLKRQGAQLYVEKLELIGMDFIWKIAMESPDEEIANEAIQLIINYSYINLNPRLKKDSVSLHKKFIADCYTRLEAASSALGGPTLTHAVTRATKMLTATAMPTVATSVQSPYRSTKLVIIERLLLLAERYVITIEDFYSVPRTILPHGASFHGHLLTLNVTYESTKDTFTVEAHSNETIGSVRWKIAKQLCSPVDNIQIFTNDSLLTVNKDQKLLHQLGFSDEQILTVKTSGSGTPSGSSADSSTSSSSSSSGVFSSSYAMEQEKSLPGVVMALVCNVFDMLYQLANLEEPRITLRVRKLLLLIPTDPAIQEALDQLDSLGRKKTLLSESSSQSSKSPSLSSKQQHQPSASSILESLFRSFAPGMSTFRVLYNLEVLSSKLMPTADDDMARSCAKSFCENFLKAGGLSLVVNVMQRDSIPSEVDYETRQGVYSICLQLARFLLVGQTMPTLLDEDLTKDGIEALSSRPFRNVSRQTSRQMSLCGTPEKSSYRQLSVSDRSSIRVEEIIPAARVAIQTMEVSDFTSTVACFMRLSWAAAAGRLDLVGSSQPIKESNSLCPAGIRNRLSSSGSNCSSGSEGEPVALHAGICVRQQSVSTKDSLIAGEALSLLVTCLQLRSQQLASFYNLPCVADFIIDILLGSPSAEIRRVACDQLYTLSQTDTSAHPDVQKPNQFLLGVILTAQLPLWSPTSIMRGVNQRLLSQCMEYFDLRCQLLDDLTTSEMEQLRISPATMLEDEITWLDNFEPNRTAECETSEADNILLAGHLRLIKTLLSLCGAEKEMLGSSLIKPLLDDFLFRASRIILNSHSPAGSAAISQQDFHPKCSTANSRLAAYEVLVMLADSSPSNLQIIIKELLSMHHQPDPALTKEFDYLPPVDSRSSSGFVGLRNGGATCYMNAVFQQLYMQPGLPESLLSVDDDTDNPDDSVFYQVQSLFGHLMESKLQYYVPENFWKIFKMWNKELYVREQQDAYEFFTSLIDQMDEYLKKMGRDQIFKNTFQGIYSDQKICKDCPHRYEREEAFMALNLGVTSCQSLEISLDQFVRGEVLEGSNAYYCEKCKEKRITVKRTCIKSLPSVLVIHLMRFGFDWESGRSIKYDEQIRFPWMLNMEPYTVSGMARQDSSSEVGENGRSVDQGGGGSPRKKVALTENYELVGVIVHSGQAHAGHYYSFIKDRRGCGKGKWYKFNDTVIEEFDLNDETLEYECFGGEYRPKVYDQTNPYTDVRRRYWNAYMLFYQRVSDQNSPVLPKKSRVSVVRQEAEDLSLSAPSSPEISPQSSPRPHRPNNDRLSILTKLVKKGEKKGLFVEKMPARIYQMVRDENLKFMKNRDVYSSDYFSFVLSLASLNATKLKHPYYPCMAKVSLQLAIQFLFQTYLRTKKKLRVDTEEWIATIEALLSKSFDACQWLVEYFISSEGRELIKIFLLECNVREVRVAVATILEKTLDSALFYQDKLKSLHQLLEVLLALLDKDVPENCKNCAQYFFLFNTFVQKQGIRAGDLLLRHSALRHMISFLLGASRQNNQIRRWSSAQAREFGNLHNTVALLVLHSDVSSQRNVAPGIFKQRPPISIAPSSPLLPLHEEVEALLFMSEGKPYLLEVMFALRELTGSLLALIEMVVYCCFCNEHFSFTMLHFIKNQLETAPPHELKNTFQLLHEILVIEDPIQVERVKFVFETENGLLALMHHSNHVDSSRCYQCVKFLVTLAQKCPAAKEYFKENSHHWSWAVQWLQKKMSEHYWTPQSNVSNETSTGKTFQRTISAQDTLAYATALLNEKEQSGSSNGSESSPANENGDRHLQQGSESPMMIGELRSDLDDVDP
Procedure, shortened: as §1

USP25 = biological target: T2, USP25 (UniProt Q9UHP3)
T2 sequence (whole entry): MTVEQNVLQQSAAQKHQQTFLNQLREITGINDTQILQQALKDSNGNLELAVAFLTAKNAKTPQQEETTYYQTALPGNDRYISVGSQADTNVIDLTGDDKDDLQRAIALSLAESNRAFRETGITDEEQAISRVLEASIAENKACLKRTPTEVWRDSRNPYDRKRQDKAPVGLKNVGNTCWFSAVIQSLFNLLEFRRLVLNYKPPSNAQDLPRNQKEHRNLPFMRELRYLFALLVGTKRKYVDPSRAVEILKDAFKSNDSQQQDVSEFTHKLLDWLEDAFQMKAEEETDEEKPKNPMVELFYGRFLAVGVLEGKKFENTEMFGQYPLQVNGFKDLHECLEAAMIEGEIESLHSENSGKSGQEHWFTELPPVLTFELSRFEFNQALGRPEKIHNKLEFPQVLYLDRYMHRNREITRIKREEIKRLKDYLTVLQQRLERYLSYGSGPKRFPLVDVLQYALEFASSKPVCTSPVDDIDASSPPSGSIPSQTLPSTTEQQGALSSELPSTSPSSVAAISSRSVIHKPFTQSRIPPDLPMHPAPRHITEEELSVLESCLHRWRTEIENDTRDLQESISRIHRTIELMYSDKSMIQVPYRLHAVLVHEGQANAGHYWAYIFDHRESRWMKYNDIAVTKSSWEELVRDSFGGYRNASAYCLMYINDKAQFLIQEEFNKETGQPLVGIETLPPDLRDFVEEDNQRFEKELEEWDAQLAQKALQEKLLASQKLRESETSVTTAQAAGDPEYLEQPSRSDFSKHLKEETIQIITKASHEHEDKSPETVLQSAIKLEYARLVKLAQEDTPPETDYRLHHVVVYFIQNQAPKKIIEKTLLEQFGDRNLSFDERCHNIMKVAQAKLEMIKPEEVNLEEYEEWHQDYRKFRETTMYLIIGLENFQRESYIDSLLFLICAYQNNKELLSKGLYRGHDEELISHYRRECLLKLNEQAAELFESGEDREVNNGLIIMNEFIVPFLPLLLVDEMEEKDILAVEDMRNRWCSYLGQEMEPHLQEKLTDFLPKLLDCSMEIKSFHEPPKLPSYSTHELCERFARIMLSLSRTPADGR
Procedure, shortened: as §1

USP28 = biological target: T3, USP28 (UniProt Q96RU2)
T3 sequence (whole entry): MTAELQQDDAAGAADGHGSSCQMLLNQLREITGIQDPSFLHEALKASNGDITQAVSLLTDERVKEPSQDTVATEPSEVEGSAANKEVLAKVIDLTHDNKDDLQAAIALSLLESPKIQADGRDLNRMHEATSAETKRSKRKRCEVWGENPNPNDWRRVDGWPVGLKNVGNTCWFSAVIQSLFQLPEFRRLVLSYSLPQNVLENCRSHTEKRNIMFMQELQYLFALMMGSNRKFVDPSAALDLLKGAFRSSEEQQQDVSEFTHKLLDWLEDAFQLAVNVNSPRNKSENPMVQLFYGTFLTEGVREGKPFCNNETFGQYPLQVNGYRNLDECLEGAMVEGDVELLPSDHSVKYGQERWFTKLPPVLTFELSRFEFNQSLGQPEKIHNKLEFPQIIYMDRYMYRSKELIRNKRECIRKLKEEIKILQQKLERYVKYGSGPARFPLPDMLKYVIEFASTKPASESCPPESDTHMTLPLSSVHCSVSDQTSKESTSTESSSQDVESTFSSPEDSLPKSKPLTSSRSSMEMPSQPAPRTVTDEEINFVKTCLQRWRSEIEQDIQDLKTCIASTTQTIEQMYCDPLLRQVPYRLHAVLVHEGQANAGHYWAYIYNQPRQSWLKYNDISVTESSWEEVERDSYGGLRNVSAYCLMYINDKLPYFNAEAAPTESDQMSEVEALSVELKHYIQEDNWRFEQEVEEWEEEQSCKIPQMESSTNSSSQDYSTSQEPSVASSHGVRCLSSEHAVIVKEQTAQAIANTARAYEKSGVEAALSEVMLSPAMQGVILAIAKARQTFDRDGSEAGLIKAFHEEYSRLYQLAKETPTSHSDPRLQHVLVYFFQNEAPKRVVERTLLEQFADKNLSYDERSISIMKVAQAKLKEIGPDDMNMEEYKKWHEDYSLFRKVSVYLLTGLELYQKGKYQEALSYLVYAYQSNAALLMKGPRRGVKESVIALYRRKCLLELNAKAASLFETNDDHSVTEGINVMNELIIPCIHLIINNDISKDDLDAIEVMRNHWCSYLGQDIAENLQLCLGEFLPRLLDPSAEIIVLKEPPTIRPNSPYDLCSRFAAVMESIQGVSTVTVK
Procedure, shortened: as §1

Measured: log2 ratio of Biotin-Ahx-Ub-VS probe labelling

Cl.Cn1ncc2c1CCCC2NC(=O)CCl (centres undefined)
inactive: USP19 -0.297 | USP24 -0.29 | USP25 -0.289 | USP28 -0.57
